Assay [1] in a line: AP1 Signaling Pathway (AID 357; active = well fitted curve in either direction with a large enough effect, not every such curve was filed as active;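 also: ME-180 reporter cells stimulated with EGF at its EC50 level; % is scaled to controls: 0 for no effect and ±100 for the full control effect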). The conditions noted are these: ME-180 AP-1-bla reporter, EGF-induced, beta-lactamase ratio, 5 h; at 7.69 µM (top of the series) unless noted. In outline: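 First, ME-180 AP-1-bla cells were cultured overnight at 37 °C in low-serum Opti-MEM. Next, titrated compounds with EC50 EGF were incubated 5 hours. Finally, CCF4 was added for 2.5 hours and the 460/530 nm ratio recorded.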

A short description of assay [2]: NFAT Signaling Pathway (AID 444; active = well fitted curve in either direction with a large enough effect, not every such curve was filed as active;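 also: carbachol stimulus at about its EC50 of 1 µM final; % is scaled to controls: 0 for no effect and ±100 for the full control effect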). As to conditions: Jurkat NFAT-bla M1, carbachol, beta-lactamase ratio, 5 h; at 7.69 µM (top of the series) unless noted. Put shortly: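 Jurkat cells with NFAT-driven β-lactamase reporter and co-expressed M1 receptor, stimulated with carbachol (final 1 uM, ~EC50), compound titration, 5 h at 37 °C. CCF4 loaded 1 h at RT; 460/530 nm ratio gave %activity and AC50.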

Assay [3] is described as follows: Stat Signaling Pathway (AID 446; active = well fitted curve in either direction with a large enough effect, not every such curve was filed as active;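 also: ME-180 cervical cancer cells given 40 pM IL-6 alongside compound; SIE-controlled beta-lactamase reporter measured as 460/530 nm FRET emission ratio; % is scaled to controls: 0 for no effect and ±100 for the full control effect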). The conditions noted are these: ME-180 SIE beta-lactamase reporter, IL-6 stimulated, 5 h; at 7.69 µM (top of the series) unless noted. Put shortly: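 Normalization used AC90 stimulation (300 pM IL-6) and AC90 inhibition (125 nM pan-JAK inhibitor at 40 pM IL-6). The underlying signal is SIE-driven beta-lactamase in ME-180 cells after 5 h IL-6 exposure with compound.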

The target in assay [4] is Glucocorticoid receptor (Homo sapiens) (UniProt P04150). Description: GR-EFC Redistribution (AID 451; calls by dose curve; also: potency is read from the fitted curve at half-maximal effect). The conditions noted are these: CHO-K1 GR-EFC translocation, beta-gal luminescence, 2 h. Put shortly:
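CHO-K1 cells expressing nuclear EA and GR-ED fragments of b-gal; compounds titrated up to 46 uM final, 2 h at 37 C. GR nuclear translocation read as complemented b-gal luminescence after 1 h RT detection.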

Assay [5] deals with 3',5'-cyclic-AMP phosphodiesterase 4B (Homo sapiens) (UniProt Q07343). Description: qHTS Assay for Inhibitors of PDE-IV (AID 607; active = well fitted activation curve with a large enough effect in the main read-out, with a control signal flat, not every such curve was filed as active; also: % of control where 0% means no effect). Put shortly:
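HEK293 ACTOne cells with CNG channel (1000/well), endogenous PDE4; membrane potential dye, compounds up to 22.9 uM final. Fluorescence Ex 535/Em 590; RO 20-1724 (100 uM final) as reference.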

Assay [6] deals with Cytochrome P450 3A4 (Homo sapiens) (UniProt P08684). The assay can be described thus: qHTS Assay for Activators of Cytochrome P450 3A4 (AID 885). Also: nearly all actives have a fitted effect of over 65% in size. In outline:
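Human CYP3A4 dealkylates Luciferin-PPXE to luciferin, which luciferase detection converts to light. Substrate was at its KM (25uM), buffer 200mM KPO4, reaction 60 min at RT.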

Assay [7] is described as follows: Primary qHTS for small molecule stabilizers of the endoplasmic reticulum resident proteome: Secreted ER Calcium Modulated Protein (SERCaMP) assay (AID 1508630). Also: % is scaled to controls: 0 for no effect and ±100 for the full control effect. Put shortly:
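The SH-SY5Y reporter protocol was run at 3 concentrations up to 38.3 uM (primary) or 11 concentrations (follow-up): 16 h compound, 100 nM thapsigargin for 4 h, then extracellular luciferase luminescence.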

The target in assay [8] is Lysosomal acid glucosylceramidase (Homo sapiens) (UniProt P04062). The assay can be described thus: Glucocerebrosidase-p2 (AID 348; in the data active = potency below about 10 µM; also: potency is read from the fitted curve at half-maximal effect). The conditions noted are these: purified GBA, blue fluorogenic substrate, 40 min. In outline:
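Normal human glucocerebrosidase (0.2 nM) with blue fluorogenic substrate (80 uM final) in citrate/phosphate pH 5.9 with 10mM sodium taurocholate, 0.01% tween-20; 40 min RT, NaOH/glycine stop; fluorescence Ex 365/Em 440; AC50 from a titration from 0.6 nM upwards.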

In assay [9] the target is Mitogen-activated protein kinase 10 (Mus musculus) (UniProt Q61831). The assay can be described thus: JNK3 AlphaScreen Assay (AID 530; active = well fitted curve in either direction with a large enough effect, not every such curve was filed as active). In outline: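 HepG2 lysate (IL-1b/TNFa pre-activated) + biotin-GST-cJun 1-79 + anti-pSer73 cJun; cpd titration, 15 min RT; ATP 10 uM start; Tris pH 7.6, MgCl2, DTT, vanadate; beads in EDTA buffer; AlphaScreen.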
Assay [10] is described as follows: qHTS Assay for Identification of Small Molecule Agonists for Hypoxia Response Element Signaling Pathway (AID 914; active = well fitted activation curve with a large enough effect in the signal ratio, with a control signal flat, not every such curve was filed as active; the % refers to the signal ratio; also: potency is read from the fitted curve at half-maximal effect). The conditions noted are these: ME-180 (cervical carcinoma) HRE-bla reporter, beta-lactamase ratio, CoCl2, 17 h; activation: active compounds read high. In outline: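 Positive modulation of EC50 CoCl2-induced hypoxia response element signaling is measured in ME-180 cells with a beta-lactamase reporter. Compounds are titrated, incubation runs 17 hours, and %Activity derives from the blue/green ratio.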

Assay [11] deals with Glucocorticoid receptor (Homo sapiens) (UniProt P04150). The assay can be described thus: GR-GFP Redistribution (AID 450;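 active = compounds whose dose series gives a full or clear partial fitted curve of increased nuclear translocation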; also: potency is read from the fitted curve at half-maximal effect). The conditions noted are these: U2OS GR-GFP nuclear translocation, laser cytometry, 2 h.
Chain of Glucocorticoid receptor (Homo sapiens) (P04150 whole entry, looked up, the tested form may be a part): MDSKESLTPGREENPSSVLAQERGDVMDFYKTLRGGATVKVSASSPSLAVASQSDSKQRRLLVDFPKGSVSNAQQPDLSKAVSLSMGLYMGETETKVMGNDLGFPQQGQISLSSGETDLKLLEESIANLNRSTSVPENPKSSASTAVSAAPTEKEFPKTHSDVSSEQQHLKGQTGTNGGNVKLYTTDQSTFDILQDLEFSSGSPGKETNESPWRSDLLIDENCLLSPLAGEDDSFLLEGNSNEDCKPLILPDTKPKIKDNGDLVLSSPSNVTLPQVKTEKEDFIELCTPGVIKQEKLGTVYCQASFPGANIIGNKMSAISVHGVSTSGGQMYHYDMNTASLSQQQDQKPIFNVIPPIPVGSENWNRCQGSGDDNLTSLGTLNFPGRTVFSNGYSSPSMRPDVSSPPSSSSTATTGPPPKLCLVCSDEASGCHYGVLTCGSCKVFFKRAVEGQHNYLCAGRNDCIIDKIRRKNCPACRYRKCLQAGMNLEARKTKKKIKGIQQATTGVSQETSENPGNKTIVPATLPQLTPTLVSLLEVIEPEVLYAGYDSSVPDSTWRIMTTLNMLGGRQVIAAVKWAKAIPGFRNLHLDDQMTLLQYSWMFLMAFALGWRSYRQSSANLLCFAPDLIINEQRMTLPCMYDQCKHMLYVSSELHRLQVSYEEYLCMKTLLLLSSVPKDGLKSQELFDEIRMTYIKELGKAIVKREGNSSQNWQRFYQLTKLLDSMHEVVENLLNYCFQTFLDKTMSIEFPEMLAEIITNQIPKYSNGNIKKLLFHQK
Assay [12] deals with Cytochrome P450 1A2 (Homo sapiens) (UniProt P05177). Description: p450-cyp1a2 (AID 410; calls by dose curve; also: potency is read from the fitted curve at half-maximal effect;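 as to activity change, negative = inhibition: -100% = full effect of reference inhibitor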). Put shortly:
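Read-out is luminescence from luciferin produced by CYP1A2 demethylation of Luciferin-ME (100uM, at Km). Detection reagent stopped the 60 min NADPH-dependent reaction; signals were normalized to 57 uM furafylline.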

Assay [13] concerns the target Cytochrome P450 3A4 (Homo sapiens) (UniProt P08684). The assay can be described thus: qHTS Assay for Inhibitors and Substrates of Cytochrome P450 3A4 (AID 884). Also: potency is read from the fitted curve at half-maximal effect; nearly all actives have a fitted effect of over 50% in size. In outline:
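Luminescent readout of luciferin produced by CYP3A4 (20 nM) dealkylation of Luciferin-PPXE, 25 uM (its KM). NADPH-driven reaction ran 60 min at RT after 10 min compound preincubation; data scaled to 57 uM ketoconazole as 100% inhibition.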

The target of assay [14] is Cytochrome P450 2C9 (Homo sapiens) (UniProt P11712). Description: qHTS Assay for Inhibitors and Substrates of Cytochrome P450 2C9 (AID 883). Also: potency is read from the fitted curve at half-maximal effect; nearly all actives have a fitted effect of over 60% in size. In outline:
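10nM CYP2C9 + 100uM Luciferin-H (=KM), 25mM KPO4; cpd 10 min 37C; NADPH regen, 60 min 37C; stop/detect with P450 Glo-Buffer 20 min; luminescence. Norm. to 57uM sulphaphenazole as full inhibition.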

A number with no mark means an inactive call. Records with an inconclusive call do not appear. Calls of active or inactive are those of the source. Unless noted, calls follow the shape of the dose curve; as a rule, active = well fitted curve in the direction sought with a large enough effect; inconclusive = small, poorly fitted or top-dose-only effect, or another doubt; inactive = no such curve, though single readings can be large; an effect the other way counts as inactive or inconclusive.

Chain of 3',5'-cyclic-AMP phosphodiesterase 4B (Homo sapiens) (Q07343 whole entry, looked up): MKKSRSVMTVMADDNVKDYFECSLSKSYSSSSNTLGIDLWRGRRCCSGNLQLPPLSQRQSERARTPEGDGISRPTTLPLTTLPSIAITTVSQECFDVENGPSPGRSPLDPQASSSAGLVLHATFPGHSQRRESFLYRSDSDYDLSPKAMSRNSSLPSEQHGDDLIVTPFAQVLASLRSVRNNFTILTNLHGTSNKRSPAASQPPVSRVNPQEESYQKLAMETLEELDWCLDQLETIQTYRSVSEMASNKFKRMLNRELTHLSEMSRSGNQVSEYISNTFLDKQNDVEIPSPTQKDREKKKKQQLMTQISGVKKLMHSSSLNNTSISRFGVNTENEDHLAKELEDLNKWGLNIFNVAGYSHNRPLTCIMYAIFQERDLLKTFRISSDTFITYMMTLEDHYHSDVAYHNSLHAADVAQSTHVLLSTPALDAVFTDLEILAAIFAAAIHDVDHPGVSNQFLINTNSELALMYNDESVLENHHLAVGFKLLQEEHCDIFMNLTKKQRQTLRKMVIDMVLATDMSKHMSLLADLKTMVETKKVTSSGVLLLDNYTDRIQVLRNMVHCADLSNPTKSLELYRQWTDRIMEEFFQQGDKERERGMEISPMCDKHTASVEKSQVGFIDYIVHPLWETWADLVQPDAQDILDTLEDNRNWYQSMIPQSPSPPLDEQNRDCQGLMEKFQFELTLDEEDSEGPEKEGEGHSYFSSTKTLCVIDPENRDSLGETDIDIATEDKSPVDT
Chain of Lysosomal acid glucosylceramidase (Homo sapiens) (P04062 whole entry, looked up): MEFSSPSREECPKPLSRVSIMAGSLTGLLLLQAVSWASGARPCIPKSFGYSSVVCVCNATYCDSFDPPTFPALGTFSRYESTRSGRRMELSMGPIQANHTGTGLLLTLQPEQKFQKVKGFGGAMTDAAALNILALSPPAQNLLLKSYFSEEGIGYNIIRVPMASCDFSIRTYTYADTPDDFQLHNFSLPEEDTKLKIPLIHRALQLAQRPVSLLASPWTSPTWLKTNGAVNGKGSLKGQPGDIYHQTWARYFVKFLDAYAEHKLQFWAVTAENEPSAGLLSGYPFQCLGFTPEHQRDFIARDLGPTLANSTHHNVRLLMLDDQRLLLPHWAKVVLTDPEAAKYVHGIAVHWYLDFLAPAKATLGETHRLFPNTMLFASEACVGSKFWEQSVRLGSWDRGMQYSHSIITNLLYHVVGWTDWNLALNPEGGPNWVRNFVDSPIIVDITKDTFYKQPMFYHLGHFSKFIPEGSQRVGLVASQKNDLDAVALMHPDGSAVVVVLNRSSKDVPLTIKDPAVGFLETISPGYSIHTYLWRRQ
Chain of Cytochrome P450 3A4 (Homo sapiens) (P08684 whole entry, looked up): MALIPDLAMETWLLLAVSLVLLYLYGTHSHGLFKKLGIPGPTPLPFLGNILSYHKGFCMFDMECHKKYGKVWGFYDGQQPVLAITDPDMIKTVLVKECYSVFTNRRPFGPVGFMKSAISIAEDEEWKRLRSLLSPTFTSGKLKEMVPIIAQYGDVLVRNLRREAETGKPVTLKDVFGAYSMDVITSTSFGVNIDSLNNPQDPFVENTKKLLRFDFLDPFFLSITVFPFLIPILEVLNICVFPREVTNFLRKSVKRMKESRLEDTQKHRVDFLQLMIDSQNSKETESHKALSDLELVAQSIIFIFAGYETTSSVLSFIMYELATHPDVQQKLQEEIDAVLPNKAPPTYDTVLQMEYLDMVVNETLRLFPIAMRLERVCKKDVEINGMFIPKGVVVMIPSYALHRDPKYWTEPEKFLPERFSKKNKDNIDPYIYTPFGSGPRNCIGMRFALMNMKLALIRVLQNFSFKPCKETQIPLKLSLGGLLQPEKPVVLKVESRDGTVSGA
Chain of Cytochrome P450 1A2 (Homo sapiens) (P05177 whole entry, looked up): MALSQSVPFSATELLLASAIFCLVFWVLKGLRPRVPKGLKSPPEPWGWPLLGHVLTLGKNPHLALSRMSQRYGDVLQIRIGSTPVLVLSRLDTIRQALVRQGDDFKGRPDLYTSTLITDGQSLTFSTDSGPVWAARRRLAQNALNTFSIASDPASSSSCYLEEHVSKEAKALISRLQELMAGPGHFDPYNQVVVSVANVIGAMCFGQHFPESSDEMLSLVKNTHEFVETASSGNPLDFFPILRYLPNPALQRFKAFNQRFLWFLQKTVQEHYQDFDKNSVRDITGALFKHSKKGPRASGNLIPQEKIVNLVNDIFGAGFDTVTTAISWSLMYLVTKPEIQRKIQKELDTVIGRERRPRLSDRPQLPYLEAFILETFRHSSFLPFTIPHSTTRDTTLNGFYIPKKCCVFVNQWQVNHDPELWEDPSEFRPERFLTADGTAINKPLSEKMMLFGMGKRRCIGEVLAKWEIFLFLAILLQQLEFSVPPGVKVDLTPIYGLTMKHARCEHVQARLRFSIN
Chain of Cytochrome P450 2C9 (Homo sapiens) (P11712 whole entry, looked up): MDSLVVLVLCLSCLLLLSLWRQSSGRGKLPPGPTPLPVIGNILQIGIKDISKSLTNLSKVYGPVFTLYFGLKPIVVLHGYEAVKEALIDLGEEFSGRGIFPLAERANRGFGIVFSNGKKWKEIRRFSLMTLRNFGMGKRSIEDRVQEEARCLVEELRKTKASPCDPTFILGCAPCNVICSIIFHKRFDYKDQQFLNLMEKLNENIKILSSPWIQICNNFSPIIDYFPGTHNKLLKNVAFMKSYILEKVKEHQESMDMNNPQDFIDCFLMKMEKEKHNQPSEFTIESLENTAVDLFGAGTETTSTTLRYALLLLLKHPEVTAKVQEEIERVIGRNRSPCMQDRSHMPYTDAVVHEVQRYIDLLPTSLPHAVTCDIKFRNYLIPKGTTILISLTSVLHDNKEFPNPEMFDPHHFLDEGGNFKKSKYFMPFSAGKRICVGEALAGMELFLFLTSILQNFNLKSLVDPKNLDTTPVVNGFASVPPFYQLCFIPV

For `c1ccc(-c2ccc(N3CCCC4(CCNCC4)C3)cc2)cc1`, the activity change, negative = inhibition is 9.27% in assay [1] and 24.2% in assay [2]. Moreover, in [3], the activity, negative = inhibition was -2.12%. In addition, in [4], the Potency was > 46 µM. For the same molecule, the Potency result in assay [5] and in assay [6] was “inactive” each time. Also, the outcome in [7] was inactive.

On to `CCNc1ncc2nc(-c3ccc(Cl)cc3)c(=O)n(C3CC3)c2n1`, for which the Potency in assay [8] is > 11.4 µM; in [4] it was > 46 µM; in assay [10] it was 0.398 µM (active). Moreover, the activity change, negative = inhibition in assay [2] was -4.85%. The Potency result in assay [9] and in [5] was “inactive” throughout. In addition, the result in [7] was inactive.

Take `CCNc1ncc2nc(-c3cc(F)cc(F)c3)c(=O)n(-c3ccccc3)c2n1`: the Potency in assay [8] is > 11.4 µM; in assay [11], > 9.22 µM; in assay [4] it was > 46 µM; in assay [10] it was 2.51 µM (active). Besides, the Potency entry in [9] and in assay [6] was “inactive” in each case. Besides, in assay [7], the result was inactive.

Take `COc1ccc(C(=O)N2CCC3(CCN(C(=O)Nc4cccc(C#N)c4)CC3)CC2)cc1`: the values for the Potency in assay [8] and in [4] were > 11.4 µM and > 46 µM, respectively. In assay [3], the activity, negative = inhibition is -23.9%. For the same molecule, the result in assay [7] was inactive.

As for `CCNc1ncc2nc(-c3ccccc3)c(=O)n(-c3ccc(OC)cc3)c2n1`, the Potency in [8] is > 11.4 µM; in assay [11], > 9.22 µM; in assay [4] it was > 46 µM; in assay [10], 3.16 µM (active). Besides, the Potency entry in [9] is “inactive”. The result in assay [7] was inactive.

In the case of `CCNc1ncc2nc(-c3cc(F)cc(F)c3)c(=O)n(-c3ccc(OC)cc3)c2n1`, the Potency in [8] is > 11.4 µM; in [11], > 9.22 µM; in [4], > 46 µM; in assay [10], 0.398 µM (active). Moreover, the Potency entry in [9], in [5] and in [6] was “inactive” each time. In addition, in assay [7], the result was inactive.

As for `COc1ccc(-n2c(=O)c(C)nc3cncnc32)cc1`, the activity change, negative = inhibition in assay [1] is -7.74%; in [2], 7.82%. For the same molecule, the Potency entry in [12], in [9], in [5] and in [6] was “inactive” throughout. The activity, negative = inhibition in assay [3] is -15.1%. The Potency was > 9.22 µM in assay [11], > 46 µM in assay [4] and 5.01 µM (active) in assay [13]. In addition, the result in assay [7] was inactive.

For the molecule `COc1cccc(Cn2c(=O)c(CCc3ccccc3)nc3cnc(OC)nc32)c1`, the activity change, negative = inhibition in assay [1] is -4.92%; in [2] it was -14.6%. Besides, the Potency is 12.6 µM (active) in assay [12]; > 9.22 µM in assay [11]; > 46 µM in assay [4]; 6.31 µM (active) in [14]; 2.51 µM (active) in assay [13]. Besides, in assay [3], the activity, negative = inhibition was 1.12%. For the same molecule, the Potency entry in assay [6] is “inactive”. Also, the result in assay [7] was inactive.
